Rows were chosen to be rich in hits. Some 2.2% of all compounds tested hit in one or more screens of this group.
FAS TE block: FAS thioesterase (human) inhibition; AID 602261; recombinant FAS-TE, OMFH fluorogenic substrate, fluorescence endpoint; hit rate 0.67% among 360,000; P49327; inhibition, % at 15 µM;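 active = compounds whose normalised, plate-corrected inhibition of enzyme fluorescence in the single-dose primary screen is 50% or more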
PLCb3 inh: blocks human PLC-beta3 enzyme activity; AID 720704; hit rate 0.18% among 370,000; Purified PLC-beta3, fluorogenic substrate, fluorescence; inhibition, % at 12.2 µM; in the data active = inhibition above about 11%
Target sequence (Q01970 whole entry, looked up): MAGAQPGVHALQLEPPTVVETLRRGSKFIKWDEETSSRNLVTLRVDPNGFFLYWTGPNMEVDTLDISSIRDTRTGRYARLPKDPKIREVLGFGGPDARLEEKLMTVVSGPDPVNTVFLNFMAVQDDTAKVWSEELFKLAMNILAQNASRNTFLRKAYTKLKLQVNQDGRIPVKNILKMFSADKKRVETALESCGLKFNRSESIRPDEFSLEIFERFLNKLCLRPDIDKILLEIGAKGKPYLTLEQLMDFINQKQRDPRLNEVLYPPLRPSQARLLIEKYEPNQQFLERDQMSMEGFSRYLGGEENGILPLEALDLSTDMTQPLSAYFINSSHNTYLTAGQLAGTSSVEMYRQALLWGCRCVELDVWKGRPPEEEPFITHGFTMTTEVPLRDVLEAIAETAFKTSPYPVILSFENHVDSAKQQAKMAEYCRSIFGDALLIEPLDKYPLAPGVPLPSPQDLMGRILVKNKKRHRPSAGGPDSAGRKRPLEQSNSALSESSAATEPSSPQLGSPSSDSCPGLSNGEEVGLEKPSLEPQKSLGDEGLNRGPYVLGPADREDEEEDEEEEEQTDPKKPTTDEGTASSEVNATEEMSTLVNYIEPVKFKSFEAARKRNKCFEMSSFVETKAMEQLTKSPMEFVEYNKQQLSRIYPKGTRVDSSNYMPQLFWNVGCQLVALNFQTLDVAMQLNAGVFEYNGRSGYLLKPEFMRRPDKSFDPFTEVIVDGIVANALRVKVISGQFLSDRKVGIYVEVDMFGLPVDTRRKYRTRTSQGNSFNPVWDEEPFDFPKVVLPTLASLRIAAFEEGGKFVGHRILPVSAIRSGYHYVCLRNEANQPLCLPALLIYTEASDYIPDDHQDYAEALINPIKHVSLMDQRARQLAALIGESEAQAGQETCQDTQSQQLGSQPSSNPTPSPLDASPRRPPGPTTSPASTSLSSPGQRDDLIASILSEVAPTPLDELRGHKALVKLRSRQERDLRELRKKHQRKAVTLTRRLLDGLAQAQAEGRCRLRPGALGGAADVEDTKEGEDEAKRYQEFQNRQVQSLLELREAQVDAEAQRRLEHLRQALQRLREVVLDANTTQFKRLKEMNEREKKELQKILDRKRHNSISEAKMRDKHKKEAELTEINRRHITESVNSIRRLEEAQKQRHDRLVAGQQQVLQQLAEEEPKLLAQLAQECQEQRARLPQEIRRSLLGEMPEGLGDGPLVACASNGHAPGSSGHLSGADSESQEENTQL
PLC-gamma1 inh: PLC-gamma1 (human) inhibition, primary screen. P19174. purified PLC-gamma1, fluorogenic substrate, fluorescence. inhibition, % at 12.2 µM. hit rate 0.84% among 370,000; in the data active = inhibition above about 9.5%
Cardio protect: modulators protecting cardiomyocytes from myocardial damage; H9c2 cardiomyocytes, H2O2 injury protection, ATPLite, 2 h; protection from H2O2 cell death, % at 20 µM; hit rate 0.63% among 360,000; AID 588492;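 active = compounds giving at least 50% protection of heart cells from peroxide-induced death in the single-dose screen, raw or plate-pattern-corrected value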
FAS-TE inh conf: confirmation of human fatty acid synthase thioesterase inhibitors; shares compounds with FAS TE block; recombinant FAS-TE, OMFH fluorogenic substrate, fluorescence; inhibition, % at 15 µM; hit rate 45% among 2,300; AID 624325;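 active = compounds inhibiting the enzyme by at least 50% at 15 µM in any one of the replicates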
A number is an active result; n = inactive; x = not tested or not shown.

SMILES	FAS TE block	PLCb3 inh	PLC-gamma1 inh	Cardio protect	FAS-TE inh conf
CCCCNC(=S)Nc1cc([N+](=O)[O-])ccc1C	50.9	n	n	n	36.5
Cn1c(Cc2cccs2)nnc1SCC(=O)Nc1ccc2c(c1)OCCO2	x	n	n	x	x
CN(c1ccccc1)S(=O)(=O)c1ccc(NC(=O)c2nc(S(C)(=O)=O)ncc2Cl)cc1	58	n	n	n	68
COC(=O)[C@@]12CCCCC3=C1N(CCC3)C(=O)[C@H]2CC(=O)NCc1ccccc1	x	n	n	x	x
CC(C)NC(=O)CSc1nc2ccccc2n1CC(=O)N1CCc2ccccc21	n	x	x	n	x
O=C(O)c1cc(NN=Nc2ccc(Br)cc2)cc([N+](=O)[O-])c1	69	n	n	n	75
COc1ccccc1CCn1cnc(-c2cccc(Cl)c2)c1CC(C)C	x	n	n	x	x
COC(=O)c1sc2ccccc2c1NC(=O)c1ccc(S(=O)(=O)N2CCCC(C)C2)cc1 (stereo unspecified)	52	n	n	n	n
Cc1c(OCC(=O)NC(Cc2ccc(Cl)cc2)C(=O)O)ccc2c(-c3ccccc3)cc(=O)oc12 (stereo unspecified)	54.6	n	n	n	62.0
Cc1nc(Sc2ccccc2)c(C#N)c(C)c1[N+](=O)[O-]	59	n	n	n	46
COc1ccc2c(CCN3C(=O)c4ccccc4C3=O)c(-c3c(CCN4C(=O)c5ccccc5C4=O)c4ccccc4n3C(=O)OC(C)(C)C)[nH]c2c1	x	n	n	x	x
COC(=O)[C@]12C[C@H](CC(=O)NCc3cccs3)C(=O)N(Cc3ccccc3)C1=C[C@H](C1CCCC1)O[C@@H]2C	x	n	n	x	x
COc1ccc([C@H]2CC(=O)C=C(c3ccc(C)c([N+](=O)[O-])c3)C2)cc1	76	n	n	n	81
N#CC(C#N)=C1SC(=Nc2ccccc2)C(=Nc2ccccc2)N1c1ccccc1	56.8	n	n	n	n
Cc1ccc(C)c(N2CCN(CC(=O)Nc3ccc([N+](=O)[O-])cc3C(=O)Nc3ccccc3F)CC2)c1	n	n	n	n	x
CCOc1ccc(/C=N/Nc2cc(C)nc(N3CCOCC3)n2)cc1	n	n	n	n	x
Cc1ccccc1-c1ccc2c(c1)[C@@H]1C[C@H]3[C@@H](CN1CC2)[C@H](C)ON3C	x	n	n	x	x
O=C(NC(=S)Nc1ccccc1N1CCCC1)c1ccc(-c2cccc([N+](=O)[O-])c2)o1	n	n	n	n	x
COc1ccc(NC(=O)Nc2cccc3c2O[C@H](CN(C)C(=O)Nc2ccc(C(F)(F)F)cc2)[C@@H](C)CN([C@H](C)CO)C3=O)cc1	52	x	x	n	56
CCC(C)NC(=O)CSc1nc2c(sc(=S)n2Cc2ccco2)c(=O)n1-c1ccccc1 (stereo unspecified)	51	n	n	n	53
CCOc1ccccc1NC(=O)CSC1=C(C#N)C(c2ccco2)C(C(=O)Nc2nc3ccccc3s2)=C(C)N1 (stereo unspecified)	81	n	n	n	n
O=C(CN1CCN(c2cccc(Cl)c2)CC1)Nc1ccc([N+](=O)[O-])cc1C(=O)Nc1ccccc1F	59.5	n	n	n	n
COc1cc(OC)c(C2=NOC(C(=O)N3CCc4ccccc4C3)C2)cc1Cl (stereo unspecified)	80	n	n	n	60
O=C(Cc1ccccc1)Nc1nnc(-c2cccc([N+](=O)[O-])c2)s1	n	n	n	n	x
COC(=O)[C@]12C[C@H](CC(=O)NCCc3ccccc3OC)C(=O)N(CCc3ccc(OC)c(OC)c3)C1=C[C@H](C(C)C)O[C@@H]2C1CC1	x	n	n	x	x
SMILES	FAS TE block	PLCb3 inh	PLC-gamma1 inh	Cardio protect	FAS-TE inh conf
O=C(CSc1nc2ccccc2c(=O)n1-c1ccccc1)N1CCc2ccccc2C1	n	n	n	n	x
COc1ccc2nc(NC(=O)c3ccc([N+](=O)[O-])o3)sc2c1	58	n	n	n	51
CCOC(=O)CN(C(=O)COc1nc(-c2ccccc2)cc(C)c1C#N)c1cccc(OC)c1	52	n	n	n	n
O=C(NCCc1ccccc1Cl)[C@@H]1CCCN1C(=O)[C@@H](NS(=O)(=O)c1ccc(F)cc1F)C1CCCCC1	x	n	n	x	x
CCOc1cc(/C=N/Nc2nc(N3CCCCC3)nc(N3CCCCC3)n2)ccc1OC(=O)c1ccco1	71	n	n	n	n
O=C(CC12CC3CC(CC(Br)(C3)C1)C2)NC1CCCC1	n	n	n	n	x
COc1cc(/C=N/NC(=O)c2cccnc2)ccc1OS(=O)(=O)c1ccc(C)cc1	n	n	n	n	x
C[C@H]1[C@H](c2ccccc2)Oc2cc(Br)ccc2S(=O)(=O)N1Cc1ccc(Cl)cc1	x	n	n	x	x
O=S1(=O)N[C@@H](Cc2ccccc2)COc2cc(NCCCN3CCOCC3)ccc21	x	n	n	x	x
CC(C)(C)[C@@H]1/C(=C/C2CC2)N2C(=O)C[C@@H](c3ccccc3)N=C2N1Cc1ccc2c(c1)OCO2	x	n	n	x	x
COc1ccc(NC(=S)N2CCC(C(=O)c3ccc(F)cc3)CC2)cc1	n	n	n	n	x
COc1ccccc1-c1cc(C(=O)N/N=C/C=C/c2ccccc2[N+](=O)[O-])c2ccccc2n1	63.2	n	n	53.9	n
O=S(=O)(/N=C(/Sc1ccccc1)c1ccccc1)c1ccccc1	57	n	n	52	n
Cc1csc(NC(=O)C2CCN(S(=O)(=O)c3ccc4c(c3)oc(=O)n4C)CC2)n1	59	n	n	n	68
O=C(Nc1cccc(F)c1)C1CCN(c2nnnn2-c2ccccc2)CC1	n	n	n	n	x
O=C(N/N=C/c1c(O)ccc2ccccc12)c1cccnc1	n	n	n	n	x
CC(=O)NCCNC(=O)C1Cc2c(-c3cccc(NC(C)=O)c3)ccnc2O1 (stereo unspecified)	n	n	n	n	x
COc1ccc(-c2cc(C(=O)N=Nc3c(O)[nH]c4ccccc34)[nH]n2)cc1	x	n	n	x	x
CC1(C(=O)Nc2ccc3c(c2)OCCO3)CSCC(=O)N1CCCn1ccnc1 (stereo unspecified)	x	n	n	x	x
Cc1nc(N2CCN(S(=O)(=O)c3ccccc3)CC2)c2c3c(sc2n1)CC(C)CC3 (stereo unspecified)	n	n	n	n	x
O=C(CN1CCN(c2nc(-c3ccccc3)cs2)CC1)Nc1ccc(Cl)c(Cl)c1	x	n	n	x	x
O[C@H]1C[C@H](c2ccc(Cl)cc2)N(CC2CCCCC2)C[C@@H]1n1cc(C2CC2)nn1	59	n	n	n	56
COc1ccc(-c2cnnn2-c2ccc(NC(=O)c3ccc(S(=O)(=O)N4CCCCC4)cc3)cc2)cc1OC	88	n	n	n	n
COc1cc(OC)c(C2=NOC(C(=O)NCc3ccc4c(c3)OCO4)C2)cc1Cl (stereo unspecified)	60	n	n	n	n
Cc1cccc2cc(CN(Cc3cccs3)S(=O)(=O)c3ccc4c(c3)OCCO4)c(=O)[nH]c12	73	n	n	n	n
Nc1c(Cl)cc(-c2csc(N3CCCC3c3nc4cc(Cl)c(N5CCCCC5)cc4n3CCCO)n2)cc1Cl (stereo unspecified)	n	n	n	n	x

Source: PubChem BioAssay
